The values that follow come from PubChem BioAssay (Tox21).

The nature of test [1]: qHTS RealTime-Glo MT Cell Viability Assay in HEK293 cells - 0 hour (AID 1224880). Also: top concentration of the series differs between compounds; nearly all actives have a fitted effect of over 45% in size. A digest of the protocol:
(§1)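 HEK293 cells mixed with RealTime-Glo reagents (NanoLuc plus cell-permeant prosubstrate) at 600 cells/well, preincubated 5 h at 37 C/5% CO2, then given 23 nL compound in DMSO. Nonlytic luminescence from viable cells was read at 0, 8, 16, 24, 32 and 40 h.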

Test [2] is described as follows: A CellTox Green Cytotoxicity Assay to monitor cytotoxicity in HEK293 cells - 32 hour (AID 1224881). Also: nearly all actives have a fitted effect of over 40% in size. A digest of the protocol: (§2)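 HEK293 cells premixed with CellTox Green dye were seeded at 600 cells/well and left 5 h at 37 C/5% CO2 before pin transfer of 23 nL compound in DMSO. Fluorescence from dye bound to dead-cell DNA was read during 40 h treatment.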
The nature of test [3]: A CellTox Green Cytotoxicity Assay to monitor cytotoxicity in HepG2 cells - 0 hour (AID 1224882). Also: nearly all actives have a fitted effect of over 35% in size. A digest of the protocol:
(§3)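 HepG2 cells were seeded together with the CellTox Green dye at 600 cells/well, left 5 h at 37 C/5% CO2, then given compounds in DMSO. Fluorescence from dye bound to dead-cell DNA was read repeatedly over 40 h of treatment at 37 C.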

A short description of test [4]: A CellTox Green Cytotoxicity Assay to monitor cytotoxicity in HepG2 cells - 32 hour (AID 1224883). Also: nearly all actives have a fitted effect of over 50% in size. A digest of the protocol: as §3
Test [5] in a line: A CellTox Green Cytotoxicity Assay to monitor cytotoxicity in HEK293 cells - 8 hour (AID 1224884). Also: nearly all actives have a fitted effect of over 35% in size. The method in brief: as §2
Test [6] is described as follows: qHTS RealTime-Glo MT Cell Viability Assay in HepG2 cells - 16 hour (AID 1224885). Also: nearly all actives have a fitted effect of over 50% in size. The method in brief: (§4)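 Cell number in HepG2 cultures estimated from NanoLuc luminescence generated by metabolic reduction of a prosubstrate by living cells. The homogeneous, nonlytic format allowed repeated reads at 0, 8, 16, 24, 32 and 40 h of compound exposure.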
A general note: In qHTS, concentration-response curves come from the screen itself.

The nature of test [7]: qHTS RealTime-Glo MT Cell Viability Assay in HEK293 cells - 24 hour (AID 1224886). Also: nearly all actives have a fitted effect of over 50% in size. Also: potency is read from the fitted curve at half-maximal effect. As to activity change, negative = cytotoxicity: top concentration of the series differs between compounds. A digest of the protocol:
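Homogeneous bioluminescent viability format in HEK293 cells (600 cells/well). Following 5 h at 37 C/5% CO2, 23 nL compound was pintooled; the signal was measured repeatedly during 40 h incubation.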

Test [8] is described as follows: qHTS RealTime-Glo MT Cell Viability Assay in HEK293 cells - 8 hour (AID 1224887). Also: nearly all actives have a fitted effect of over 50% in size. Also: potency is read from the fitted curve at half-maximal effect. As to activity change, negative = cytotoxicity: top concentration of the series differs between compounds. The method in brief:
as §1

The nature of test [9]: A CellTox Green Cytotoxicity Assay to monitor cytotoxicity in HEK293 cells - 16 hour (AID 1224888). Also: nearly all actives have a fitted effect of over 35% in size. The method in brief:
as §2

Test [10] in a line: qHTS RealTime-Glo MT Cell Viability Assay in HepG2 cells - 0 hour (AID 1224889). Also: nearly all actives have a fitted effect of over 50% in size. The method in brief: as §4
Test [11] can be described thus: A CellTox Green Cytotoxicity Assay to monitor cytotoxicity in HepG2 cells - 8 hour (AID 1224890). Also: nearly all actives have a fitted effect of over 45% in size. A digest of the protocol:
as §3

A short description of test [12]: qHTS assay to identify small molecule antagonists of the estrogen receptor alpha (ER-alpha) signaling pathway using the BG1 cell line in the presence of 0.1 nM 17-beta-estradiol - cell viability counter screen (AID 1259241). Also: nearly all actives have a fitted effect of over 40% in size. A digest of the protocol: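 VM7Luc4E2, 4,000 cells/well, phenol red-free medium + 10% charcoal-stripped FBS; 24 hr plating; cpd + 0.1 nM E2 final, 22 hr 37C/5% CO2; CellTiter-Fluor 30 min, fluorescence.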

A short description of test [13]: qHTS assay to identify small molecule antagonists of the androgen receptor (AR) signaling pathway using the MDA cell line in the presence of 0.5 nM R1881 - cell viability counter screen (AID 1259242). Also: nearly all actives have a fitted effect of over 45% in size. A digest of the protocol: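 MDA-kb2 cells (human breast carcinoma, stably carrying MMTV-luciferase reporter) were exposed to compounds with 0.5 nM R1881 (final) for 16 hr at 37C, 0% CO2; viability then read as live-cell protease fluorescence (CellTiter-Fluor, 30 min) in the same wells.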

Test [14] deals with Estrogen receptor (Homo sapiens) (UniProt P03372). Put plainly: qHTS assay to identify small molecule antagonists of the estrogen receptor alpha (ER-alpha) signaling pathway using the BG1 cell line in the presence of 0.1 nM 17-beta-estradiol (AID 1259244). Also: nearly all actives have a fitted effect of over 50% in size. A digest of the protocol: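 VM7Luc4E2 cells (endogenous full-length ER-alpha, stable 4xERE-luciferase) were grown 5 days in phenol red-free medium with charcoal-stripped FBS, then exposed 22 h at 37C to compounds plus 0.1 nM (final) 17beta-estradiol; ONE-Glo luminescence read-out.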
Sequence of Estrogen receptor (Homo sapiens) (P03372 whole entry, looked up): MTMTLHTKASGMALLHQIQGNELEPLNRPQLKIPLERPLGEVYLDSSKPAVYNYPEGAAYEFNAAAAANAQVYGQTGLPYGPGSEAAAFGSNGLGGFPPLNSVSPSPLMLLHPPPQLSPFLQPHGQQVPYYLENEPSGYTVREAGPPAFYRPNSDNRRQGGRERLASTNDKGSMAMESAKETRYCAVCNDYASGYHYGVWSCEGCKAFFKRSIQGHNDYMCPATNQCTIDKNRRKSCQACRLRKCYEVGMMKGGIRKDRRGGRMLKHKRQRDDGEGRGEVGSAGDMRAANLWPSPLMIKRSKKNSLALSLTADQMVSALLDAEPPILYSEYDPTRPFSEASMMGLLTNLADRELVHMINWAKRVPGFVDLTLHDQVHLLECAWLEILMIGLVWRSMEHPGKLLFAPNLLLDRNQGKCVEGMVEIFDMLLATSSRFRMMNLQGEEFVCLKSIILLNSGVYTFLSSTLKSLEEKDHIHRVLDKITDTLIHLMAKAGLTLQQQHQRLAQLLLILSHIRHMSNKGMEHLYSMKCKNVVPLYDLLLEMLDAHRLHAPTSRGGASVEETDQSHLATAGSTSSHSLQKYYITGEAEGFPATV

Test [15] can be described thus: qHTS assay to identify small molecule phospholipidosis (PLD) inducers (AID 1259344; active = well fitted curve in the direction sought with a large enough effect; an effect the other way counts as inactive or inconclusive). The method in brief:
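Fluorescent phospholipid staining (LipidTOX Red) measured by automated microscopy in fixed HepG2 cells after 24 h treatment; nuclei counterstained with Hoechst 33342; amiodarone as reference inducer.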

The nature of test [16]: qHTS assay to identify small molecule HDAC inhibitors (AID 1259364). Also: top concentration of the series differs between compounds; nearly all actives have a fitted effect of over 45% in size. A digest of the protocol:
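Wild-type HCT-116 cells were plated overnight, exposed to compounds for 2 h at 37 °C, then given HDAC-Glo class I/II luminogenic reagent for 30 min at room temperature before luminescence was read.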

A short description of test [17]: qHTS assay to identify small molecule HDAC inhibitors - cell viability counter screen (AID 1259365). The method in brief:
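Luminescence from CellTiter-Glo, developed 30min at room temperature, reports viability of wild-type HCT-116 cells treated 2hr with compounds at 37 C and 5% CO2 after overnight plating.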

A short description of test [18]: qHTS assay to identify small molecule agonists of the sonic hedgehog signaling (Shh) pathway - cell viability counter screen (AID 1259366). Also: nearly all actives have a fitted effect of over 50% in size. A digest of the protocol:
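Cytotoxicity counter screen run in the same wells as the Shh reporter assay. NIH/3T3 cells carrying a Gli1 response element–driven luciferase were treated with DMSO-dissolved compounds for 24hr, and live-cell protease activity was measured with CellTiter-Fluor.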

Test [19] can be described thus: qHTS assay to identify small molecule antagonists of the sonic hedgehog signaling (Shh) pathway - cell viability counter screen (AID 1259367). Also: nearly all actives have a fitted effect of over 55% in size. The method in brief:
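Using CellTiter-Fluor, viability of Gli1-Luc reporter 3T3 cells is read by fluorescence in the wells used for the Shh luciferase assay. Treatment lasts 23 hr with conditioned medium, then reagent 1 hr at 37C.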

A number with no mark means an inactive call. Records with an inconclusive call do not appear. Active and inactive are the calls of the source. Unless noted, calls follow the shape of the dose curve; as a rule, active = well fitted curve in the direction sought with a large enough effect in the repeat runs; inconclusive = weak or mixed curves; inactive = no such curve, though single readings can be large; an effect the other way counts as inactive or inconclusive.
% is scaled to controls: 0 for no effect and ±100 for the full control effect.

On to `CC1CCN(CCCC(=O)c2ccc(F)cc2)CC1`, for which the call in test [1], in test [6], in test [12], in test [13], in test [14] and in test [17] was inactive. In addition, the compound was called inactive in test [19]. For the same compound, the Potency entry in test [2], in test [3], in test [4], in test [5], in [7] and in [8] was “inactive” each time. In addition, the Potency entry in test [9], in [10], in test [11], in test [15], in test [16] and in test [18] was “inactive” throughout.
Consider `CCn1cc(C(=O)O)c(=O)c2cc(F)c(N3CCN(C)CC3)cc21`, for which the activity change, negative = cytotoxicity in test [1] is 5.85% [at 15.8 µM]; in [7] it was 2.21% [at 15.8 µM]; in test [8], 7.74% [at 15.8 µM]; in test [10], 5.05% [at 15.8 µM]; in test [12] it was 1.73% [at 19 µM]; in test [17], 2.46% [at 19 µM]. For the same compound, the cytotoxicity increase in test [2] was -8.3% [at 15.8 µM]; in test [4], -17.6% [at 15.8 µM]; in test [5], -3.43% [at 15.8 µM]; in test [11], -10.7% [at 15.8 µM]. Further, the cytotoxicity in [3] is -1.13% [at 15.8 µM]. Moreover, the activity change, negative = cytotoxic in [6] was 0.92% [at 15.8 µM]. Also, in [9], the activity change is -0.608% [at 15.8 µM, active compounds read high]. In addition, the viability change, negative = cytotoxic in test [13] was 1.22% [at 19 µM]; in test [18], 6.14% [at 19 µM]; in [19] it was 3.37% [at 19 µM]. Moreover, the Potency result in test [15] is “inactive”. The activity change, negative = inhibition in [16] is -0.624% [at 19 µM].
For the compound `CSc1nc(NC2CC2)nc(NC(C)(C)C)n1`, the outcome in [1], in test [6], in test [12], in [13] and in test [17] was inactive. The Potency result in test [2], in test [3], in [4], in test [5], in [9] and in test [10] was “inactive” throughout. Further, the Potency result in test [11] was “inactive”. In addition, the Potency is 21.9 µM (active) in test [7] and 19.5 µM (active) in [8].
Turning to `CN(C)C(=O)Nc1ccccc1`, the outcome in [1], in [6], in test [12], in test [13], in test [17] and in [19] was inactive. Also, the Potency entry in test [2], in test [3], in [4], in test [5], in test [7] and in [8] was “inactive” in each case. Besides, the Potency entry in test [9], in test [10], in test [11], in test [16] and in [18] was “inactive” throughout.
As to `C=C[Si](OC)(OC)OC`, the compound was classed as inactive in [1], in test [6], in test [12], in test [13], in [14] and in test [19]. Besides, the Potency entry in [2], in [3], in test [4], in test [5], in test [7] and in test [8] was “inactive” in each case. The Potency entry in [9], in test [10], in test [11], in [16] and in test [18] was “inactive” each time.
With `OCCCCCCO`, the result in test [1], in test [6], in [12], in test [13], in [17] and in test [19] was inactive. The Potency result in [2], in test [3], in test [4], in test [5], in test [7] and in [8] was “inactive” throughout. Moreover, the Potency entry in test [9], in [10], in test [11] and in test [16] was “inactive” throughout.
With `N#CC1(O)CCCCC1`, the outcome in test [1], in [6], in test [12] and in test [13] was inactive. Moreover, the Potency result in test [2], in [3], in test [4], in test [5], in [7] and in test [8] was “inactive” in each case. Also, the Potency result in test [9], in test [10], in test [11] and in [16] was “inactive” each time.
Consider `CCCCOCC(C)OCC(C)O` (configuration not stated), for which the compound was called inactive in test [1], in [6], in test [12], in test [13], in [14] and in [19]. Further, the Potency result in test [2], in test [3], in test [4], in [5], in test [7] and in [8] was “inactive” in each case. In addition, the Potency result in test [9], in test [10], in test [11], in [16] and in test [18] was “inactive” in each case.
